# Laboratory results taken from PubChem BioAssay (NCI).
# The panel holds about 79,000 compounds, 15% with a hit somewhere; the sample as a whole holds those more often. Unmarked numbers belong to inactive results. Activity calls are given as the source filed them. Cut-off read from the data, not from the text of the source: active = growth inhibition above about 70%; inactive = the rest.
# Columns and labels:
# [1] = NCI Yeast Anticancer Drug Screen. Data for the rad50 strain (AID 155);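 note: 0% = growth of vehicle-only cultures of the same strain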; conditions: S. cerevisiae rad50 strain growth inhibition, hits give high values
# Method in brief: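 Vehicle-treated cultures provide the reference for the growth inhibition reported for compound-exposed, repair-deficient yeast.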
# [2] = NCI Yeast Anticancer Drug Screen. Data for the mec2-1 strain (AID 157); conditions: S. cerevisiae mec2-1 strain, hits give high values
# Method in brief: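 Vehicle-treated cultures served as reference for growth inhibition of compound-exposed mec2-1 yeast.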
# [3] = NCI Yeast Anticancer Drug Screen. Data for the sgs1 mgt1 strain (AID 161);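 note: 0% = growth of cultures given vehicle only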; conditions: S. cerevisiae sgs1 mgt1 strain, hits give high values
# Method in brief: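 Inhibition of yeast growth, normalised to vehicle-treated controls, is reported for a strain bearing genetic alterations in DNA damage repair.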
# [4] = NCI Yeast Anticancer Drug Screen. Data for the cln2 rad14 strain (AID 165);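 note: 0% = growth equal to vehicle treated cultures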; conditions: S. cerevisiae cln2 rad14 strain, hits give high values
# Method in brief: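 Each compound was tested on cln2 rad14 yeast. Inhibition of growth was calculated against vehicle-exposed controls.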
# [5] = NCI Yeast Anticancer Drug Screen. Data for the bub3 strain (AID 167); conditions: S. cerevisiae bub3 mutant strain, hits give high values
# Method in brief: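 Mutant yeast screening strain plus compound; vehicle-treated cultures serve as the 0% inhibition reference.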
# [6] = NCI Yeast Anticancer Drug Screen. Data for the mlh1 rad18 strain (AID 175); conditions: S. cerevisiae mlh1 rad18 strain growth inhibition, hits give high values
# Method in brief: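 Vehicle-treated cultures served as the reference for growth inhibition in a yeast strain carrying DNA damage repair alterations exposed to each compound.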
# [7] = at 5.0 µM (retest, dose inferred, filed as 0.5)
# [8] = at 50.0 µM (retest, dose inferred, filed as 5.0)
SMILES,"growth inhibition [1, 7]","growth inhibition [1, 8]",growth inhibition ([1]; at 50.0 µM),"growth inhibition [2, 7]","growth inhibition [2, 8]",growth inhibition ([2]; at 50.0 µM),"growth inhibition [3, 7]","growth inhibition [3, 8]",growth inhibition ([3]; at 50.0 µM),"growth inhibition [4, 7]","growth inhibition [4, 8]",growth inhibition ([4]; at 50.0 µM),"growth inhibition [5, 7]","growth inhibition [5, 8]",growth inhibition ([5]; at 50.0 µM),"growth inhibition [6, 7]","growth inhibition [6, 8]",growth inhibition ([6]; at 50.0 µM)
NCCCN1CCN(CCCN2CC2)CC1,1%,84% (active),93.9% (active),1%,30%,58.3%,-1%,83% (active),85.3% (active),-1%,92% (active),93.5% (active),0%,80% (active),86.5% (active),-1%,71% (active),89.8% (active)
COc1ccc([As](O[As](c2ccc(OC)cc2)c2ccc(OC)cc2)c2ccc(OC)cc2)cc1,99% (active),99% (active),99.2% (active),100% (active),100% (active),99.6% (active),100% (active),100% (active),99.5% (active),99% (active),99% (active),99.4% (active),99% (active),99% (active),99.4% (active),99% (active),99% (active),99.5% (active)
S=C1NCCN1,1%,65%,12.2%,-4%,15%,14.7%,0%,35%,-17.6%,5%,14%,38.5%,-1%,21%,-2.65%,2%,51%,4.95%
C[n+]1c(/C=C/c2ccc(O)c3ccccc23)[se]c2ccccc21,-3%,78% (active),84.8% (active),-13%,40%,47.4%,-24%,76% (active),87.1% (active),-2%,16%,41.2%,-5%,20%,74.6% (active),13%,81% (active),78.9% (active)
O=[N+]([O-])O.c1ccc([As+](c2ccccc2)(c2ccccc2)c2ccccc2)cc1,26%,96% (active),97% (active),43%,99% (active),97.9% (active),21%,98% (active),97% (active),7%,92% (active),97.6% (active),16%,97% (active),97% (active),24%,96% (active),95.8% (active)
CC(CCC/C=C/CCCN(C)C(=N)N)CC(C)C1OC(=O)C(C)C(O)/C=C/C(C)C(O)C(C)C(O)C(C)C(O)CCCC(O)CC2(O)OC(CC(OC(=O)CC(=O)O)CC(O)CC(O)C(C)C(O)/C=C/C=C/C1C)CC(O)C2O (stereo not given),-79%,99% (active),92.9% (active),7%,99% (active),94.1% (active),6%,99% (active),93.6% (active),21%,99% (active),92.2% (active),9%,99% (active),93.1% (active),13%,99% (active),92.8% (active)
O=C(Oc1ccc(S(=O)(=O)F)cc1F)c1ccccc1Cl,5%,99% (active),99.2% (active),5%,99% (active),99.5% (active),-2%,99% (active),99.3% (active),-10%,99% (active),99% (active),6%,99% (active),99.4% (active),21%,99% (active),98.7% (active)
CCC(C)c1cnc(CC(C)C)c(=O)n1O (stereo not given),87% (active),99% (active),91% (active),26%,99% (active),88.8% (active),75% (active),98% (active),90% (active),68%,98% (active),86.3% (active),59%,98% (active),90.7% (active),73% (active),99% (active),89.6% (active)
CCCC(C)(COC(N)=O)COC(=O)NC1CC1 (stereo not given),-8%,0%,21.9%,-12%,0%,0.05%,-8%,0%,36.3%,-2%,-6%,37.1%,0%,-5%,-4.4%,14%,7%,-2%
O=[N+]([O-])/C=C\C(Cl)(Cl)Cl,74% (active),99% (active),91.7% (active),72% (active),99% (active),92.7% (active),73% (active),99% (active),92.2% (active),82% (active),99% (active),91.5% (active),92% (active),99% (active),90.5% (active),74% (active),99% (active),91.3% (active)
ClCCN(CCCl)c1ccc(C2N(Cc3ccc(Cl)cc3)CCN2Cc2ccc(Cl)cc2)cc1,25%,86% (active),79.4% (active),44%,85% (active),60.5%,53%,94% (active),80.9% (active),13%,85% (active),46.9%,22%,71% (active),48%,76% (active),97% (active),79.5% (active)
O=C(O)c1ccc([Se][Se]c2ccc(C(=O)O)cc2)cc1,63%,97% (active),89.9% (active),39%,98% (active),92.8% (active),58%,99% (active),93.3% (active),33%,94% (active),91.5% (active),41%,99% (active),91.2% (active),67%,97% (active),91.1% (active)
Oc1c(Cl)c(Cl)cc(Cl)c1Cl,8%,90% (active),23.5%,7%,97% (active),68.9%,34%,95% (active),61.1%,-27%,94% (active),79.8% (active),13%,92% (active),48.3%,-6%,92% (active),61.8%
O=P(c1cccc(C(F)(F)F)c1)(c1cccc(C(F)(F)F)c1)c1cccc(C(F)(F)F)c1.O=P(c1cccc(C(F)(F)F)c1)(c1cccc(C(F)(F)F)c1)c1cccc(C(F)(F)F)c1.[Cl][Sn]([Cl])([Cl])[Cl],3%,79% (active),31.7%,3%,83% (active),18.5%,3%,79% (active),-5.9%,-10%,73% (active),62.8%,4%,89% (active),48.8%,9%,81% (active),61.1%
N#C[S-].[La+3].c1cnc2c(c1)ccc1cccnc12.c1cnc2c(c1)ccc1cccnc12.c1cnc2c(c1)ccc1cccnc12,97% (active),98% (active),91.9% (active),99% (active),99% (active),94.4% (active),99% (active),99% (active),93.5% (active),95% (active),98% (active),92.7% (active),99% (active),99% (active),92.1% (active),98% (active),98% (active),91.3% (active)
O=C1OCC2CC3C4C=CC(C4)C3C12 (stereo not given),40%,99% (active),99.2% (active),47%,100% (active),99.5% (active),69%,99% (active),99.4% (active),4%,99% (active),99% (active),20%,99% (active),99.4% (active),77% (active),99% (active),99.2% (active)
COc1cc(/C=C(/C)[N+](=O)[O-])ccc1O,90% (active),99% (active),99.1% (active),13%,100% (active),99.6% (active),42%,54%,99.5% (active),19%,99% (active),98.6% (active),14%,99% (active),99.1% (active),59%,99% (active),99.2% (active)
Nc1ccc(C(=O)O)c(C(=O)O)c1.[Cl][Sn]([Cl])([Cl])[Cl],3%,-9%,48%,3%,46%,59.6%,8%,36%,53.7%,-4%,-21%,76.1% (active),1%,-2%,80.8% (active),-3%,20%,40.4%
CC1=C[C@H]2O[C@H]3C[C@H]4OC(=O)/C=C\C=C\C(=O)OCC[C@@H](C)C(O)C(=O)OC[C@@]2(CC1)[C@@]4(C)[C@]31CO1 (stereo not given in full),99% (active),98% (active),93.5% (active),99% (active),99% (active),95% (active),100% (active),99% (active),95% (active),99% (active),98% (active),93.2% (active),99% (active),99% (active),94.3% (active),99% (active),98% (active),93.5% (active)
O=C(CBr)OC1CCCCC1,73% (active),97% (active),91% (active),41%,98% (active),69.4%,55%,98% (active),87.4% (active),24%,80% (active),10.9%,60%,97% (active),75.8% (active),69%,98% (active),90.4% (active)
Nc1nc2ncnc(N)c2nc1-c1ccc(N(CCCl)CCCl)cc1,-2%,46%,55.7%,-3%,38%,46%,-3%,54%,85.4% (active),6%,18%,16.4%,-1%,40%,13.7%,-5%,35%,68.8%
O=P(Oc1ccccc1)(Oc1ccccc1)Oc1ccccc1Cl,5%,0%,29.4%,3%,-8%,0.05%,-4%,4%,13.6%,0%,-14%,-6.1%,2%,28%,66.5%,-13%,-3%,51.6%
CCC[CH2][Sn]1([CH2]CCC)[O]CCN2CCN(CC[O]1)CC2,-4%,12%,74.1% (active),-4%,13%,94% (active),-3%,9%,83.2% (active),-5%,5%,41.6%,-2%,10%,53.1%,-6%,15%,85.7% (active)
Nc1ccc([As]=[As]c2ccc(N)cc2)cc1 (stereo not given),-14%,71% (active),73.7% (active),2%,91% (active),96.6% (active),-16%,68%,50.2%,2%,67%,91.2% (active),3%,91% (active),97.2% (active),-1%,86% (active),90.8% (active)
COC1OCCC[CH]1[Hg][Cl] (stereo not given),98% (active),99% (active),99.2% (active),100% (active),99% (active),99.3% (active),99% (active),99% (active),99.5% (active),99% (active),99% (active),99.3% (active),99% (active),99% (active),99.5% (active),99% (active),99% (active),99.2% (active)
